Rows were chosen to be rich in hits. Some 3.4% of all compounds tested hit in one or more screens of this group.
FXN GAA850 act: activators of GAA850 frataxin (FXN) promoter. HEK293 lucGAA850 FXN promoter luciferase reporter, 24 h; percent of 10 µM SAHA response. activation, % at 6 µM. 0.56% of 360,000 active. AID 540364;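 active = activation above the average of all compounds screened plus 3 SD, cutoff fixed separately per campaign, cut at about 7.5% in these data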
GalR3 antag: blocks the human galanin receptor 3. O60755. HEK293 GalR3-CNG cAMP membrane potential fluorescence; galR3 body fused to GalR1 C-terminus. inhibition, % at 3 µM. 0.44% of 360,000 active. AID 651719;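 active = inhibition above the screen-wide average plus 3 SD, cut at about 13% in these data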;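 also: forskolin and galanin both at EC90 stimulate the cells; cAMP rise reported by CNG channel membrane potential dye signal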
Cardio protect: protects H9c2 cardiomyocytes from peroxide injury; protection from H2O2 cell death, % at 20 µM; 0.63% of 360,000 active; H2O2 injury protection, ATPLite, 2 h; AID 588492;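 active = compounds giving at least 50% protection of heart cells from peroxide-induced death in the single-dose screen, raw or plate-pattern-corrected value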
COUP-TFII inh: NR2F2 (human) inhibition, primary screen; 0.7% of 370,000 active; P24468; AID 686940; HEK293T NGFI-A luciferase reporter, luminescence; inhibition, % at 8.6 µM;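 active = inhibition above a per-plate cutoff, mean inhibition of test wells between control levels plus 3 SD, cut at about 38% in these data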;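 also: cells cotransfected with COUP-TFII expression vector driving the NGFI-A reporter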
Target sequence (P24468 whole entry, looked up): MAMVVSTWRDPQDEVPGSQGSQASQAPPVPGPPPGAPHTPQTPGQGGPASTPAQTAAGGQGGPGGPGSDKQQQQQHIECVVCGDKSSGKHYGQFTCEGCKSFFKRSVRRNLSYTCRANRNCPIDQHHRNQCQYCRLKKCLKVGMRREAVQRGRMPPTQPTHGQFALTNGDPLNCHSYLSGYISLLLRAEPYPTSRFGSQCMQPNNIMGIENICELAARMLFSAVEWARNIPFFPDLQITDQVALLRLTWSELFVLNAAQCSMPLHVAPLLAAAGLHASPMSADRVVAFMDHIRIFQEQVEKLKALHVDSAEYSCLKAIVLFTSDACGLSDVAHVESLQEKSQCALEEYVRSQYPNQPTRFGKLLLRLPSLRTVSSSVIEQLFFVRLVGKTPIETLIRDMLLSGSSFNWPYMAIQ
SMARCA2 act: activators of SMARCA2 function; MG213 cells, MMTV-luciferase reporter, dexamethasone, overnight; activation, % at 9.1 µM; 1% of 370,000 active; AID 652017; in the data active = activation above about 7.8%
Gli-Sufu antag: antagonists of Gli-Sufu signaling; inhibition, % at 5 µM; AID 588413; 0.74% of 340,000 active; Sufu-KO-LIGHT fibroblasts, Gli luciferase reporter luminescence;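 active = inhibition above about 55%, limit read from the data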
Gli-Sufu confirm: Gli-SUFU antagonism confirmation, single concentration | shares compounds with Gli-Sufu antag | 40% of 2,500 active | AID 602428 | inhibition, % at 5 µM | Sufu-KO-LIGHT cells, Gli luciferase reporter, luminescence;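 active = mean inhibition at 5 µM reaching about 45%, limit read from the data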
Gli cytotox: counter-screen for Gli-SUFU antagonists: cytotoxicity; shares compounds with Gli-Sufu antag; Sufu-KO-LIGHT cells cytotoxicity, ATP luminescence; cytotoxicity, % at 5 µM; 32% of 2,500 active;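 active = mean cytotoxicity at 5 µM above about 25%, limit read from the data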;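 also: cells exposed to compound overnight for roughly 16 to 18 hours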
Wnt3a cs: Wnt3a reporter inhibition counter-screen. Wnt-LIGHT cells, Wnt3a-driven luciferase reporter, luminescence. shares compounds with Gli-Sufu antag. inhibition, % at 6.25 µM. 20% of 2,500 active;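 active = mean inhibition above about 25%, limit read from the data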
Hits are given with their value.

`C/C(=N\NC(=O)C(=O)Nc1ccc(C)cc1)c1ccncc1` gave FXN GAA850 act inactive, GalR3 antag inactive, Cardio protect inactive, COUP-TFII inh inactive, SMARCA2 act inactive and Gli-Sufu antag inactive.
N=c1c(-c2nc3ccccc3[nH]2)cc(C(=O)c2ccco2)nn1-c1ccccc1 was read as FXN GAA850 act inactive, GalR3 antag inactive, Cardio protect inactive, COUP-TFII inh inactive, SMARCA2 act inactive, Gli-Sufu antag 62.4, Gli-Sufu confirm inactive, Gli cytotox inactive and Wnt3a cs inactive.
`CN(C)C(=O)COc1ncnc2sc(-c3ccccc3)cc12` gave FXN GAA850 act inactive, GalR3 antag inactive, Cardio protect inactive, COUP-TFII inh inactive, SMARCA2 act inactive and Gli-Sufu antag inactive.
`N#Cc1ccc(-c2cccs2)nc1SCc1cccnc1` gave FXN GAA850 act inactive, GalR3 antag inactive, Cardio protect inactive, COUP-TFII inh inactive, SMARCA2 act inactive, Gli-Sufu antag 60.4, Gli-Sufu confirm inactive, Gli cytotox 55.4 and Wnt3a cs inactive.
For CNC(=O)CCCCC(=O)N/N=C/c1ccc(Cl)cc1Cl the results were FXN GAA850 act inactive, GalR3 antag inactive, Cardio protect inactive, COUP-TFII inh inactive, SMARCA2 act inactive and Gli-Sufu antag inactive.
Screening O=C(Cc1ccccc1F)Nc1nc2ccccc2[nH]1 returned FXN GAA850 act inactive, GalR3 antag inactive, Cardio protect inactive, COUP-TFII inh inactive, SMARCA2 act inactive, Gli-Sufu antag 67, Gli-Sufu confirm inactive, Gli cytotox inactive and Wnt3a cs inactive.
For Cc1ccc(C#N)c(SCc2cc3c(cc2Cl)OCO3)n1 the results were FXN GAA850 act inactive, GalR3 antag inactive, Cardio protect inactive, COUP-TFII inh inactive, SMARCA2 act inactive and Gli-Sufu antag inactive.
For CC(NC(=O)CNC(=O)C1O[C@@H]2OC(C)(C)O[C@@H]2[C@H]2OC(C)(C)O[C@@H]12)C(=O)O (some centres undefined) the results were FXN GAA850 act inactive, GalR3 antag inactive, Cardio protect inactive, COUP-TFII inh inactive, SMARCA2 act inactive and Gli-Sufu antag inactive.
COC(=O)c1sccc1NC(=O)Nc1cccc(C)c1C was read as FXN GAA850 act inactive, GalR3 antag inactive, Cardio protect inactive, COUP-TFII inh inactive, SMARCA2 act inactive and Gli-Sufu antag inactive.
`CCOC(=O)N1CCN(C(=O)c2ccc3c(c2)N(Cc2cccc(Cl)c2)C(=O)c2ccccc2S3=O)CC1` (centres undefined) gave FXN GAA850 act inactive, GalR3 antag inactive, Cardio protect inactive, COUP-TFII inh inactive, SMARCA2 act inactive, Gli-Sufu antag 56, Gli-Sufu confirm inactive, Gli cytotox inactive and Wnt3a cs inactive.
`Cc1c(CCOC(=O)CC23CC4CC(CC(C4)C2)C3)sc[n+]1Cc1ccccc1` gave FXN GAA850 act inactive, GalR3 antag inactive, Cardio protect inactive, COUP-TFII inh inactive, SMARCA2 act inactive, Gli-Sufu antag inactive, Gli-Sufu confirm 58.4, Gli cytotox 32.1 and Wnt3a cs inactive.
Screening CCOc1ccc(OCc2ccc(C(=O)O)o2)cc1 returned FXN GAA850 act inactive, GalR3 antag inactive, Cardio protect inactive, COUP-TFII inh inactive, SMARCA2 act inactive and Gli-Sufu antag inactive.
Screening CC1(C(=O)Nc2cnc3ccccc3c2)CCN1C(=O)CCc1ccccc1 (centres undefined) returned FXN GAA850 act inactive, GalR3 antag inactive, Cardio protect inactive, COUP-TFII inh inactive and SMARCA2 act inactive.
For CN(CC(=O)Nc1cccc(F)c1)C(=O)c1cc(S(=O)(=O)N2CCCCC2)ccc1N1CCOCC1 the results were FXN GAA850 act inactive, GalR3 antag inactive, Cardio protect inactive, COUP-TFII inh inactive, SMARCA2 act inactive and Gli-Sufu antag inactive.
Screening COc1ccc(CN2CCCCC2C(=O)Nc2ccc(OC)c(OCC(C)C)c2)cc1OC (centres undefined) returned FXN GAA850 act inactive, GalR3 antag inactive, Cardio protect inactive, COUP-TFII inh inactive, SMARCA2 act inactive, Gli-Sufu antag 63, Gli-Sufu confirm inactive, Gli cytotox 29 and Wnt3a cs inactive.

High-throughput results deposited in PubChem by several laboratories.
